# Measurements from PubChem BioAssay.
# Activity calls are given as the source filed them. Unless noted, no rule for the calls is given here.
# What was measured:
# [1] = test system: Wnt5a (protein binding on small-molecule microarray); assay: small molecules binding Wnt5a protein – biophysical, small-molecule microarray, 635/667 nm fluorescence, primary screen (AID 1142); details: 635 nm fluorescence, higher = more signal;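 also: fluorescence read at 667 nm with signal to noise per printed feature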
# [2] = ATP-based viability of Huh7 replicon cells – cell-based, CellTiter-Glo luminescence, basal, 48 h, cytotoxicity control for HCV replication inhibitor project, primary screen (AID 1143); details: higher = more signal, called active from +8 up or from −8 down;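 also: Huh7 hepatoma cells carrying a hepatitis C replication reporter with no stimulus; test concentration not given here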
# [3] = Pseudomonas biofilm growth suppression – PAO1 strain, BacTiter-Glo luminescence, LB-PBS, primary screen (AID 1144); details: P. aeruginosa PAO1 biofilm, 12 h, higher = more signal
# [4] = basal CRE-LacZ reporter activity in PC12 – cell-based, unstimulated, primary screen (AID 1145); details: no forskolin, luminescence, 4.5 h, higher = more signal, called active from +8 up or from −8 down
# [5] = forskolin-driven CRE-LacZ activity in PC12 – cell-based, CRE-LacZ reporter, forskolin-stimulated, primary screen (AID 1146); details: luminescence, 4.5 h, higher = more signal, called active from +8 up or from −8 down;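 also: PC12 cells with 6xCRE LacZ reporter stimulated by forskolin 10 µM; beta-galactosidase reporter signal reflecting CREB driven transcription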
# [6] = target: Streptavidin (Streptomyces avidinii) (UniProt P22629); assay: compounds binding control protein streptavidin – biophysical, small-molecule microarray, 635/667 nm fluorescence, artefact control for SMM compound annotation, primary screen (AID 1147); details: higher = more signal;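 also: signal reflects streptavidin binding to arrayed compounds as a control protein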
# Streptavidin (Streptomyces avidinii), sequence (P22629 whole entry, looked up): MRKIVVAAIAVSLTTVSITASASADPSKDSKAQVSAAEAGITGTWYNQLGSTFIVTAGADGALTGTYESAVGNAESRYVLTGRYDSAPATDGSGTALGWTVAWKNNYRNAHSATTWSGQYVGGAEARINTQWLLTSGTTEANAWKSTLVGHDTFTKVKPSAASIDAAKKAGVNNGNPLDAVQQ
# [7] = probe aInhba binding on compound microarray – biochemical, small-molecule microarray, 635/667 nm fluorescence, primary screen (AID 1148); details: higher = more signal;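 also: score merges 667nm spot fluorescence with signal-to-noise for antibody binding to printed compounds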
# Torsin-1A (Homo sapiens) [8] = target: Torsin-1A (Homo sapiens) (UniProt O14656); assay: TOR1A wild-type binding on microarray – cell lysate, small-molecule microarray, lysate, 635/667 nm, primary screen (AID 1149); details: COS7 hTOR1A-WT lysate, 635 nm fluorescence, higher = more signal
# Torsin-1A (Homo sapiens), sequence (O14656 whole entry, looked up): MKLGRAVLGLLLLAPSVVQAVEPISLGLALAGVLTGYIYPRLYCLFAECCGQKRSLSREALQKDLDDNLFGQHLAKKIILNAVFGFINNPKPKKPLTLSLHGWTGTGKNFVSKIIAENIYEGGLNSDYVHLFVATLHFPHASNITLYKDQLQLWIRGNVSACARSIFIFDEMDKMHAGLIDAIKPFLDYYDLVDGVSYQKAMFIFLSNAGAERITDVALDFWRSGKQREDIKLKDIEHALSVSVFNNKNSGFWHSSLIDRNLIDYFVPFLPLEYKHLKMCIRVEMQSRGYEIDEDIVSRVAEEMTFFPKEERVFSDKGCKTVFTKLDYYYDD
# Torsin-1A (Homo sapiens) [9] = target: Torsin-1A (Homo sapiens) (UniProt O14656); assay: torsin A mutant lysate binding on microarrays – cell lysate, small-molecule microarray, COS7 lysate, 635/667 nm fluorescence, primary screen (AID 1150); details: COS7 hTOR1A mutant lysate, 635 nm fluorescence, higher = more signal;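 also: score pools 667 nm emission and signal to noise measuring lysate protein binding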
# [10] = test system: Sonic hedgehog protein (Shh); assay: Sonic hedgehog microarray binding compounds – biochemical, small-molecule microarray, 635/667 nm fluorescence, primary screen (AID 1151); details: 635 nm fluorescence, higher = more signal;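 also: Shh protein binding to compounds spotted on small-molecule microarray slides; score combines spot fluorescence intensity with signal-to-noise across triplicate slides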
SMILES,composite z-score [1],z-score [2],z-score [3],z-score [4],z-score [5],composite z-score [6],composite z-score [7],composite z-score (Torsin-1A (Homo sapiens) [8]),composite z-score (Torsin-1A (Homo sapiens) [9]),composite z-score [10]
COC(=O)[C@@]1(Cc2ccc(OC)cc2)[C@H]2c3cc(C(=O)N(C)C)n(Cc4ccc(C)o4)c3C[C@H]2CN1C(=O)c1ccccc1,0.331,-1.93 (inactive),1.15 (inactive),-0.568 (inactive),-0.46 (inactive),0.57,0.112,-0.0657,0.567,-0.797
COc1ccc([Si](C)(C)[C@@H]2[C@@H](CC(=O)N3Cc4ccccc4C[C@H]3CO)O[C@]3(C(=O)N(Cc4ccc(N5C(=O)c6cccc7cccc5c67)cc4)c4ccccc43)[C@H]2C)cc1,0.453,-2.28 (inactive),-0.334 (inactive),2.34 (inactive),0.972 (inactive),0.29,0.0319,0.645,0.592,1.69
CCOc1cc(C(O)C2C=CC3C(=O)NC(=O)C3N2Nc2ccc(Cl)cc2Cl)ccc1O (stereo not given),-0.0753,0.625 (inactive),-0.542 (inactive),1 (inactive),-0.323 (inactive),-0.431,0.0427,-0.662,-0.141,-0.479
CCCCC(O)C1C=CC2C(=O)N(C)C(=O)C2N1N(c1ccccc1)c1ccccc1 (stereo not given),0.29,-0.975 (inactive),0.092 (inactive),1.59 (inactive),0.281 (inactive),0.971,0.0075,0.14,0.464,0.471
Cc1ccc(S[C@]2(C(=O)NCCN3CCOCC3)CC(=O)N(Cc3ccccc3Cl)[C@@H]2c2ccc(CO)cc2I)cc1,0.0976,-2.1 (inactive),-0.0266 (inactive),-0.581 (inactive),0.631 (inactive),-0.343,0.658,-1.69,0.75,-0.316
NC(=O)[C@@]1(Cc2ccccc2)COC(c2ccc(OCCCO)cc2)=N1,0.0546,0.257 (inactive),0.126 (inactive),2.24 (inactive),-1.34 (inactive),-0.504,0.105,-0.475,0.709,-0.429
C=CCOC(=O)[C@@H]1[C@H]2C(=O)O[C@H](c3ccccc3)[C@H](c3ccccc3)N2[C@H](c2ccc(OCCOC(=O)[C@@H]3C[C@@H]4C(=O)N[C@@H](CCCC[N+](C)(C)C)C(=O)N4[C@@H]3c3ccc(O)cc3)cc2)[C@@]12C(=O)Nc1ccc(I)cc12,0.865,-0.731 (inactive),-1.37 (inactive),-1.35 (inactive),0.206 (inactive),-0.111,0.0665,1.22,0.781,1.83
COCCOC(=O)N1C(=O)[C@@]2(c3cc(C#CC4=CCCCC4)ccc31)[C@H](c1ccccc1OCCO)N1[C@H](c3ccccc3)[C@H](c3ccccc3)OC(=O)[C@H]1[C@@H]2C(=O)N1CCN(c2ncccn2)CC1,0.471,-4.96 (inactive),-1.23 (inactive),-1.28 (inactive),-0.752 (inactive),0.407,0.181,0.0128,0.202,0.942
COc1ccc([C@H]2OC[C@@H]3C[C@H](Cc4ccccc4)C(=O)N32)cc1,0.204,-3.52 (inactive),0.305 (inactive),1.99 (inactive),0.213 (inactive),-0.371,-0.0962,0.48,0.0464,0.532
NC(=O)[C@H]1[C@@H]2C(=O)O[C@@H](c3ccccc3)[C@@H](c3ccccc3)N2[C@@H](c2ccc(OCCO)cc2)[C@]12C(=O)Nc1ccc(C#CCCO)cc12,0.262,-0.532 (inactive),-0.311 (inactive),-0.465 (inactive),0.776 (inactive),0.617,0.136,0.579,0.331,0.177
[N-]=[N+]=Nc1ccccc1[C@H]1OC(c2ccc(OCCCO)cc2)=N[C@@]1(Cc1ccccc1)C(=O)NCCN1CCOCC1,1.47,-3.37 (inactive),-0.395 (inactive),-0.697 (inactive),-1.62 (inactive),1.32,0.936,0.596,0.0723,1.44
COc1ccc(C(=O)Nc2ccc(CN3C(=O)[C@]4(O[C@H](CC(=O)N5Cc6ccccc6C[C@H]5CO)[C@@H]([Si](C)(C)c5ccc(OC)cc5)[C@@H]4C)c4ccccc43)cc2)cc1,0.307,-3.81 (inactive),0.556 (inactive),-0.011 (inactive),-0.6 (inactive),0.134,-0.132,0.851,0.93,2.04
NC(=O)NCC#Cc1ccc2c(c1)[C@]1(C(=O)N2)[C@H](C(=O)N2CCN(c3ncccn3)CC2)[C@H]2C(=O)O[C@H](c3ccccc3)[C@H](c3ccccc3)N2[C@@H]1c1ccc(O)cc1,0.364,-0.0243 (inactive),0.407 (inactive),-0.467 (inactive),-0.43 (inactive),0.328,-0.352,0.0312,0.377,0.905
C=CCN1C(=O)[C@]2(CCC(=O)OC(C)(C)C)N=C(c3ccc(OCCCO)cc3)O[C@@H]2c2ccccc21,0.176,-3.67 (inactive),-0.149 (inactive),0.124 (inactive),-1.99 (inactive),0.0475,0.0631,-0.0806,0.19,1.71
C=C(COC)/C(=C/C[C@H](OC(=O)c1ccncc1)c1ccc(CO)o1)c1cnc2ccccc2c1,0.304,0.114 (inactive),-0.268 (inactive),0.303 (inactive),-0.499 (inactive),1.16,-0.0933,0.299,0.732,2.07
Cn1cccc1C(O)C1C=CC2C(=O)N(c3ccccc3)C(=O)C2N1Nc1ccccc1 (stereo not given),0.402,0.525 (inactive),-0.758 (inactive),-0.525 (inactive),-0.0981 (inactive),1.77,0.153,0.478,0.726,0.379
COc1ccc(C#Cc2ccc3c(c2)[C@]2(C(=O)N3)[C@H](C(=O)O)[C@H]3C(=O)O[C@H](c4ccccc4)[C@H](c4ccccc4)N3[C@@H]2c2ccc(O)cc2)cc1,0.0637,-4.48 (inactive),-0.563 (inactive),0.0653 (inactive),-0.332 (inactive),-0.31,-0.0313,0.269,0.578,-0.454
CCCCC[C@H]1OC[C@@]23C=C(Br)[C@@H](CC12)[C@@]1(CO1)C3=O (stereo not given in full),-0.233,-0.473 (inactive),0.931 (inactive),0.495 (inactive),0.289 (inactive),-0.619,-0.128,-0.695,-0.424,0.647
NCCCCCCNC(=O)[C@@H]1C[C@@H]2C(=O)N[C@@H](CCCCN)C(=O)N2[C@@H]1c1ccc(O)cc1,0.0704,-2.28 (inactive),-0.611 (inactive),-1.35 (inactive),-0.965 (inactive),-0.865,0.033,0.822,1.03,1.62
CC1CC/C=C\[C@H]2OC34C=CCN(c5ccc(Cl)cc5)C(=O)[C@H]3N(C(C)CO)C(=O)[C@]4(C)C2C(=O)O1 (stereo not given in full),-0.304,0.0276 (inactive),0.2 (inactive),-0.0859 (inactive),0.325 (inactive),-0.367,-0.401,-0.979,-1.5,-0.374
N#Cc1ccc(NN2C(C(O)c3ccc(Br)cc3)C=CC3C(=O)N(c4ccccc4)C(=O)C32)cc1 (stereo not given),0.395,-0.35 (inactive),-1.3 (inactive),0.0535 (inactive),-0.36 (inactive),0.843,0.222,0.441,0.604,0.834
C=CCNC(=O)[C@@H]1[C@H]2C(=O)O[C@H](c3ccccc3)[C@H](c3ccccc3)N2[C@H](c2ccc(O)cc2)[C@@]12C(=O)N(C(=O)OCCOC)c1ccc(C#CC3=CCCCC3)cc12,0.432,-2.12 (inactive),0.411 (inactive),0.346 (inactive),-0.0705 (inactive),0.268,0.0705,0.87,0.686,1.86
Cc1ccc(S[C@]2(C(=O)NCC(F)(F)F)CC(=O)N(Cc3cc(C(F)(F)F)cc(C(F)(F)F)c3)[C@@H]2c2ccc(CO)cc2I)cc1,-0.676,-3.02 (inactive),-1.29 (inactive),-0.529 (inactive),0.423 (inactive),-0.978,-0.153,-0.877,-0.902,-0.58
C=C[C@@H](OC)[C@H](OC(=O)Nc1ccc(OC)cc1)c1ccc(O)c(F)c1,-0.182,-2.63 (inactive),-0.238 (inactive),2.21 (inactive),1.53 (inactive),-0.938,-0.197,0.281,-0.278,1.96
Cc1ccc(S[C@]2(C(=O)NCC(F)(F)F)CC(=O)N(Cc3cc(C(F)(F)F)cc(C(F)(F)F)c3)[C@@H]2c2ccc(CO)cc2)cc1,-0.824,-0.262 (inactive),0.75 (inactive),0.182 (inactive),-0.0993 (inactive),-0.638,-0.0933,-1.5,-1.2,0.319
